# Test results taken from PubChem BioAssay AID463173 (ICCB-Longwood Screening Facility, Harvard Medical School, 2010).
# The campaign covered roughly 52,000 compounds. About 4,300 (8.3%) were called active. This is one part of a sample in which actives are shown more often than they occur. Values without a mark were called inactive. Rule as the data show it: active = survival mostly below about 52% (no sharp cut-off); inactive = mostly above about 56%.
# Test system: DeltatarO mutant
# Experiment: S. aureus survival, RN4220 and DeltatarO strains – OD600, teichoic acid synthesis inhibitors, primary screen (AID 463173)
# Details: S. aureus RN4220 wild type/DeltatarO growth, OD600, 18 h, active compounds read low, screened at 18.75 µg/mL (by protocol)
row,SMILES,survival
1,Cc1[nH]c2ccccc2c1SCCNC(=O)c1ccc(F)cc1,59%
2,CCOc1ccc(NC(=O)c2cc3cc4ccc(C)cc4nc3o2)cc1,83%
3,CCOC(=O)Cn1c(=O)oc2cc(S(=O)(=O)NC(C)c3ccccc3)ccc21 (centres undefined),66%
4,COC(=O)C1=NNC2(c3ccc(C)cc3)C(=O)N(c3ccc(C)cc3)C(=O)C12 (centres undefined),107%
5,COc1ccccc1NC(=O)c1ccccc1NC(=O)c1ccccc1,20% (active)
6,CCC(C)c1ccc(OCC(=O)Nc2cccc(-c3nc4ncccc4o3)c2)cc1 (centres undefined),19% (active)
7,COc1ccc(N2CCN(c3ncnc4c3nc3n4CCCCC3)CC2)cc1,100%
8,Cc1nc2c(C(=O)NC(C)c3ccccc3)cnn2c(C)c1Cc1ccccc1 (centres undefined),72%
9,CCOc1ccc(C(=O)Nc2ccc(-c3nc4ccccc4s3)c(C)c2)cc1OCC,99%
10,Cc1c(NC(=O)c2nc3ccccc3nc2N2CCCCC2)cccc1[N+](=O)[O-],100%
11,Cc1cc(Oc2c(C(F)(F)F)oc3c(CN4CCC(C)CC4)c(O)ccc3c2=O)cc(C)c1Cl,70%
12,O=C(Nc1ccc(Cl)cc1)C1CCN(c2nc3ccccc3nc2C(F)(F)F)CC1,25% (active)
13,Cc1ccc(NC(=O)Cn2nnc(-c3nc(-c4ccncc4)no3)c2N)c(C)c1,92%
14,COc1ccc(N2CCN(CC(O)COc3ccc(C)cc3C)CC2)cc1 (centres undefined),98%
15,COc1ccc(S(=O)(=O)Nc2ccc3oc4c(c3c2)C(=O)CC(C)(C)C4)cc1,159%
16,CC(C)NC(=O)CSc1nc2ccccc2c(=O)n1Cc1ccc(C(=O)NC(C)C)cc1,105%
17,Nc1nnc(CCc2ccccc2)s1,80%
18,CC(C)c1ccc2occ(CC(=O)N(Cc3ccc(F)cc3)C3CCS(=O)(=O)C3)c2c1 (centres undefined),61%
19,COc1cccc(C(=O)NCC(c2ccc(N(C)C)cc2)N2CCCC2)c1OC (centres undefined),94%
20,CN1CCN(C(=O)C2CCCCC2C(=O)O)CC1 (centres undefined),78%
21,Cc1ccc(-c2cc3ncc(C(=O)c4cc([N+](=O)[O-])ccc4O)cn3n2)cc1,8% (active)
22,Clc1cccc(CNCCCSc2nnnn2-c2ccccc2)c1,68%
23,CC(=O)N1CCc2c(sc3c2c(=O)n(-c2ccccc2)c(=O)n3CC(=O)Nc2ccccc2)C1,91%

row,SMILES,survival
1,COCCn1c(=N)c(C(=O)NCc2ccco2)cc2c(=O)n3cc(C)ccc3nc21,69%
2,Cc1ccc(OCC(=O)NCC(=O)OCc2cc(=O)n3nc(C(C)C)sc3n2)cc1,97%
3,O=C(NCc1cccc(Cl)c1)c1cc2c(s1)-c1ccccc1OC2,50%
4,Cc1ccc(CSc2oc(-c3ccco3)nc2S(=O)(=O)c2ccc(Br)cc2)cc1,56%
5,Cc1cccc(CN2CCN(CC(=O)NCc3ccc(Cl)cc3)C2=O)c1,72%
6,CC(CCc1ccccc1)NC(=O)Cn1c(=O)nc(-c2ccccc2)c2ccccc21 (centres undefined),99%
7,CCC(=O)N1CCc2cc(S(=O)(=O)NC(Cc3ccccc3)C(=O)O)ccc21 (centres undefined),25% (active)
8,Cc1ccc2onc(CNC(=O)Nc3ccccc3C#N)c2c1,76%
9,CCOC(=O)Cc1c(C)nc2cc(C)nn2c1C,98%
10,CC(C)(C)c1ccc(C(=O)N2CCC(C(=O)O)CC2)cc1,68%
11,O=C(Nc1cc(C(F)(F)F)ccc1Cl)c1cnn(-c2ccccc2)c1-n1cccc1,0% (active)
12,COc1ccc(-c2nnn(CC(=O)N(Cc3ccccc3)C(C)C(=O)NC3CCCC3)n2)cc1OC (centres undefined),84%
13,CN1CCN(C(=O)c2cnn(-c3ccc(F)cc3F)c2C2CCN(C(=O)OC(C)(C)C)CC2)CC1,80%
14,Cc1nnc(NC(=O)C(C)N2CCCC2)s1 (centres undefined),97%
15,Cc1ccc(-n2nc(C(=O)Nc3ccc(C)c(F)c3)c3c4ccccc4n(C)c3c2=O)cc1,92%
16,CCOc1ccc(CNC(=O)c2ccc(NC(=O)N3CCCCc4ccccc43)cc2)cc1OC,73%
17,CCCCc1c(C)[nH]c2ccccc2c1=O,83%
18,O=C1CC(c2nnc(Cc3ccc(F)cc3)o2)CN1c1ccccc1 (centres undefined),134%
19,O=c1cc(CSc2nnc(COc3ccccc3)o2)c2ccccc2[nH]1,107%
20,CCOCCc1nnc(NC(=O)C(=O)c2cc(C)n(-c3cccc(C)c3)c2C)s1,65%
21,COc1ccc(-c2nc(-c3ccccc3)c(-c3ccc(O)cc3)[nH]2)cc1,1% (active)
22,O=C(NC1CC(=O)N(c2cccc(F)c2)C1)c1ccc(S(=O)(=O)N2CCCC2)cc1 (centres undefined),68%
23,COc1ccc(CCCc2nnc(SCC(=O)Nc3ccc(OC)cc3)o2)cc1,65%

row,SMILES,survival
1,COc1ccccc1N(CC(=O)NCCSCc1ccccc1)S(C)(=O)=O,70%
2,COc1ccc(C(=O)n2cnnc2N)cc1,103%
3,CC(=O)NCCNC(=O)CCCc1nnc2n(CCC(C)C)c(=O)c3sccc3n12,90%
4,Cc1ccc(NC(=O)c2c(C)oc3ccc(O)c(CN(C)Cc4ccccc4)c23)c(C)c1,73%
5,Cc1ccccc1Cn1c(=O)n(CCCCCC(=O)NCc2ccc3c(c2)OCO3)c(=O)c2sccc21,101%
6,CC1CCN(C(=O)COc2ccc(C(C)C)cc2)CC1,86%
7,COc1ccc(-c2nc3cc(C(C)C)ccc3o2)cc1NC(=O)COc1ccc(C)cc1C,37% (active)
8,CC1CCC(NC(=O)c2ccc3c(c2)N(Cc2cccc(Cl)c2)C(=O)c2ccccc2S3=O)CC1 (centres undefined),25% (active)
9,COc1ccc(-c2nc(S(=O)(=O)c3ccccc3)c(N3CCCCC3)o2)cc1,74%
10,CCOC(=O)c1c(NC(=O)/C=C/c2ccc(OCC)cc2)sc(C)c1C,50%
11,O=C(Nc1nnc(S(=O)(=O)N2CCCc3ccccc32)s1)c1ccccc1Br,17% (active)
12,CCOc1ccc(-n2c(SCC(=O)NC3CCCC3)nnc2-c2ccoc2C)cc1,92%
13,CCOc1ccccc1Nc1sc(C(=O)c2ccc(Cl)cc2)c(N)c1S(=O)(=O)c1ccccc1,25% (active)
14,CCN(CC)C(=O)/C(=C\c1ccc(OC)c(OC)c1)n1ccccc1=O,103%
15,COc1ccc(NC(=O)C2=C(C)Nc3nc(SCc4ccccc4C)nn3C2c2ccc(Br)cc2)cc1 (centres undefined),80%
16,Cc1cc2ccccc2n1CCNC(=O)c1ccc(Br)cc1,58%
17,O=C(NCCc1ccc(Cl)cc1)c1cc2c(s1)-c1ccccc1OC2,61%
18,COc1cccc(NC(=O)c2cc3c(=O)n(Cc4cccnc4)ccc3nc2C)c1,101%
19,Cn1c(C(=O)NCc2ccc(F)cc2)cc2cc(S(=O)(=O)N3CCCCC3)ccc21,126%
20,CCc1c(C)sc2c1CCN(Cc1ccccc1F)C2c1ccccc1 (centres undefined),102%
21,O=C(c1ccc(F)cc1)n1nc(-c2ccccc2)nc1NCc1ccc(F)cc1,30% (active)
22,COc1ccc(CN=C(N)N=C(N)N)cc1,95%
23,O=C(Nc1ccc(-c2nc3cc(NC(=O)c4ccc(F)cc4)ccc3o2)cc1)c1ccc(F)cc1,75%

row,SMILES,survival
1,Cc1ccc(NC(=O)CCN2CCN(CCO)CC2)cc1C,54%
2,Cc1cccc(Nc2nn3c(=O)c4cc5c(cc4nc3s2)OCO5)c1,116%
3,Cc1ccc(OCCCCn2nnc3sc4c(c3c2=O)CCCC4)cc1,48% (active)
4,O=C1c2oc3ccccc3c(=O)c2C(c2cccc(O)c2)N1Cc1ccc(F)cc1 (centres undefined),77%
5,O=C(CCn1c(=O)c2cccn2c2cccnc21)Nc1ccccc1Br,74%
6,O=C(Nc1cccc(C(F)(F)F)c1)Nc1ccc2snnc2c1,11% (active)
7,Cc1ccc(Nc2nc3nonc3n3cnnc23)cc1Cl,70%
8,CC(C)OC(=O)Cn1nnc(-c2ccccc2)n1,82%
9,COc1cc2nc(NCCc3cccc(C)c3)n3nc(-c4ccccc4)nc3c2cc1OC,59%
10,Cn1cc(CCCC(=O)NCc2ccccc2Cl)c2ccccc21,75%
11,CCOc1ccc(NC(=O)Cn2cc(C(=O)c3ccco3)c3ccccc32)cc1,63%
12,COc1ccc(N2CCN(C(=O)c3ccc4c(c3)CCN4S(C)(=O)=O)CC2)cc1,57%
13,CCOC(=O)c1oc2c(c1C)-c1nn(Cc3ccccc3Cl)cc1CC2,38% (active)
14,Cc1ccccc1-c1ncnn1-c1sc2c(c1C#N)CCCCC2,72%
15,COc1ccc2nc(N3CCN(C(=O)c4ccco4)CC3)sc2c1,88%
16,COc1ccc(CN(Cc2ccco2)c2cnc(S(C)(=O)=O)nc2C(=O)Nc2ccc(C)c(C)c2)cc1,44% (active)
17,CCn1cc(C(=O)O)c(=O)c2cc(F)c(N3CCN(C(=O)c4ccccc4F)CC3)cc21,3% (active)
18,Cc1ccc(-c2nn3c(-c4ccc(C)cc4)nnc3c3ccccc23)cc1,20% (active)
19,Cc1ccc(Nc2nc(N)nc(CSc3nc4ccccc4s3)n2)cc1,25% (active)
20,CCc1nc2ccc(C(=O)NCCc3ccc(OC)cc3OC)cc2nc1CC,68%
